# Laboratory results as given in the supplement of paper PMC6555819.
# Legend:
# Experiment in all cases: PBM binding z-score (relative to random genomic background probes); higher = stronger binding; sequences stand for … in GC…GCGATTGACAGCGTAGAATGAAGG
# [1] = test system: FXR:RXRa (NR concentration 270 nM, RXRa partner concentration 90 nM)
# Outline: (§1)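 Random background probes are the reference for binding z-scores. These scores derive from regression-normalized fluorescence on custom Agilent 4×180K protein-binding microarrays incubated 1 h with ligand-free nuclear receptor dimers. Binding was detected with antibodies against each partner (one per run).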
# [2] = test system: LXRa:RXRa (NR concentration 270 nM, RXRa partner concentration 90 nM)
# Outline: as §1
# [3] = test system: LXRa homodimer (NR concentration 270 nM)
# Outline: as §1
# [4] = test system: LXRb:RXRa (NR concentration 270 nM, RXRa partner concentration 90 nM)
# Outline: as §1
# [5] = test system: LXRb homodimer (NR concentration 270 nM)
# Outline: as §1
# [6] = test system: PPARa:RXRa (NR concentration 270 nM, RXRa partner concentration 90 nM)
# Outline: as §1
# [7] = test system: PPARg:RXRa (NR concentration 180 nM, RXRa partner concentration 90 nM)
# Outline: as §1
# [8] = test system: PPARg:RXRa 270nM:90nM, anti-RXR (NR concentration 270 nM, RXRa partner concentration 90 nM)
# Outline: as §1
# [9] = test system: PPARg:RXRa 30nM:10nM, anti-RXR (NR concentration 30 nM, RXRa partner concentration 10 nM)
# Outline: as §1
# [10] = test system: PPARg:RXRa 90nM:30nM, anti-RXR (NR concentration 90 nM, RXRa partner concentration 30 nM)
# Outline: as §1
# [11] = test system: PPARg:RXRa DBDmut IVT, anti-RXR (DBD mutation: RXRa K156A/R161A, NR concentration 270 nM, RXRa partner concentration 90 nM)
# Outline: as §1
# [12] = test system: PPARg:RXRa IVT, anti-PPARg (NR concentration 270 nM, RXRa partner concentration 90 nM)
# Outline: as §1
# [13] = test system: PPARg DBDmut:RXRa IVT, anti-PPARg (DBD mutation: PPARg1 K132A/R137A, NR concentration 270 nM, RXRa partner concentration 90 nM)
# Outline: as §1
# [14] = test system: PPARg DBDmut IVT, anti-PPARg (DBD mutation: PPARg1 K132A/R137A, NR concentration 270 nM)
# Outline: as §1
# [15] = test system: PPARg homodimer (NR concentration 180 nM)
# Outline: as §1
# [16] = test system: PXR:RXRa (NR concentration 270 nM, RXRa partner concentration 90 nM)
# Outline: as §1
# [17] = test system: PXR homodimer (NR concentration 270 nM)
# Outline: as §1
# [18] = test system: RARa:RXR (NR concentration 270 nM, RXRa partner concentration 90 nM)
# Outline: as §1
# [19] = test system: RARa homodimer (NR concentration 270 nM)
# Outline: as §1
# [20] = test system: RARb:RXRa (NR concentration 270 nM, RXRa partner concentration 90 nM)
# Outline: as §1
Sequence,PBM binding z-score [1],PBM binding z-score [2],PBM binding z-score [3],PBM binding z-score [4],PBM binding z-score [5],PBM binding z-score [6],PBM binding z-score [7],PBM binding z-score [8],PBM binding z-score [9],PBM binding z-score [10],PBM binding z-score [11],PBM binding z-score [12],PBM binding z-score [13],PBM binding z-score [14],PBM binding z-score [15],PBM binding z-score [16],PBM binding z-score [17],PBM binding z-score [18],PBM binding z-score [19],PBM binding z-score [20]
TCTTGTAGATCATAGGTTAAGAAAGCCGAAGCCT,1.15,0.999,-0.0576,0.991,0.0364,2.8,4.38,5.93,4.93,6.23,1.8,1.96,0.499,1.11,0.856,0.84,-0.184,1.37,0.366,0.882
CAGCCTAGGACAGGGCCAGTATAGGAGGAACGTT,-0.452,-0.926,-0.352,-0.799,-0.979,-0.804,0.36,-0.522,-0.216,-0.473,-0.459,-0.805,-1.23,-1.3,0.0188,-0.859,-0.323,-0.684,-0.467,-0.0437
CAAACTAGGTCACGGAGGTCAAAGTCCGTGCGTA,7.4,6.23,6.45,5.9,1.36,6.83,10.4,8.3,7.09,8.25,8.69,9.3,5.33,6.03,5.85,6.63,10.4,7.02,2.61,5.34
ACTATTATTTGAGACGAGGGCAACCGATAGGTTG,0.64,0.912,1.29,0.748,1.1,0.639,0.833,0.648,0.477,0.429,0.883,0.779,1.61,1.74,1.86,0.944,1.91,1.04,3.89,1.35
TCATATATGTAAAGGTGAAAGTCGAACGATATGA,0.775,1.41,-0.143,1.2,-0.14,2.68,2.6,3.13,3.73,3.47,1.83,1.99,1.26,0.868,0.62,0.981,-0.319,1.78,0.741,1.96
CGAACTAGGTCAAGCACAGTGAATCTCCGCACGC,4.1,2.35,0.195,1.67,-0.136,4.74,7.62,6.72,4.49,6.09,8.33,8.4,5.79,3.74,2.82,1.18,-0.61,2.31,0.512,3.98
